From publication PMC7862700, “An all-to-all approach to the identification of sequence-specific readers for epigenetic DNA modifications on cytosine” come the findings set out here.

Experiment in all cases: DAPPL (digital affinity profiling via proximity ligation, sequencing); 10 mM Tris-HCl pH 7.5, 50 mM NaCl, 1 mM DTT, 4% glycerol, room temperature, 30 min; GST-TFs on glutathione beads, 16-mer random dsDNA library, 0.1% formaldehyde crosslink after washing; high values mean tight binding
The target in test [1] is T1, FLI1 (Homo sapiens, UniProt Q01543 1-452).
T1 sequence: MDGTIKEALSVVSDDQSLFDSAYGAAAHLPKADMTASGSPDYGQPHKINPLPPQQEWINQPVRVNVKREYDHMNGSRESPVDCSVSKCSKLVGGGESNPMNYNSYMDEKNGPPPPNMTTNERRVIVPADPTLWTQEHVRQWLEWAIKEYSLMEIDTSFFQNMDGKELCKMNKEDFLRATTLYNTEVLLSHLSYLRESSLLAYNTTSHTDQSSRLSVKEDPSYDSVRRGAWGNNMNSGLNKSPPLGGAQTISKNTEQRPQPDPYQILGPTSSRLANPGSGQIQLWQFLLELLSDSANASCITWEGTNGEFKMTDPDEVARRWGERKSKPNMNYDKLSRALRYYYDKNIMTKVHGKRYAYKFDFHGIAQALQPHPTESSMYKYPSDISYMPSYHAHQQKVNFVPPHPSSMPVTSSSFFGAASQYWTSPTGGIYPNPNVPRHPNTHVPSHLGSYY
Particulars: protein: recombinant; tags: N-terminal GST; dsDNA, one strand shown. A digest of the protocol:
(§1)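 The binding signal reported is, for every hexamer, its read frequency for a factor over its read frequency for the tag-only sample. Reads came from pools of yeast-expressed, GST-fused human transcription factors on glutathione beads, barcoded with DNA and mixed with that sample, which were incubated with 200 nmole of a random double-stranded 16-mer DNA library in Tris/NaCl/DTT/glycerol buffer at room temperature for 30 min. After washing, the pools were crosslinked with 0.1% formaldehyde, proximity-ligated with BsaI/T4 ligase for 1 h at 37 °C, PCR-amplified and sequenced on an Illumina NextSeq500.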

In test [2] the target is T2, ELK1 (Homo sapiens, UniProt P19419 1-428).
T2 sequence: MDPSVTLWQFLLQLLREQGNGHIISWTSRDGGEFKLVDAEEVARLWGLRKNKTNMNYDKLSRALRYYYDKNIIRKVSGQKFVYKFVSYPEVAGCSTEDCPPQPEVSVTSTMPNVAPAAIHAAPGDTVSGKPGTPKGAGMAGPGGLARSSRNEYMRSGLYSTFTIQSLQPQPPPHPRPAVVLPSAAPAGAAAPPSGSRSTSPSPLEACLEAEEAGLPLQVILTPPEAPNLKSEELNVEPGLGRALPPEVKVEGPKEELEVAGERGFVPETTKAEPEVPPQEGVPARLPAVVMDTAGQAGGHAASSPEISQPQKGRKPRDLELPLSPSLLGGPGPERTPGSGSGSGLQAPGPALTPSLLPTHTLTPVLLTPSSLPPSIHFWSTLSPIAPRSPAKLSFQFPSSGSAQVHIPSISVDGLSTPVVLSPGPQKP
To be noted: protein: recombinant; tags: N-terminal GST; dsDNA, one strand shown. In short, it runs like this:
as §1

Test [3] has as its target T3, GABPA (Homo sapiens, UniProt Q06546 1-454).
T3 sequence: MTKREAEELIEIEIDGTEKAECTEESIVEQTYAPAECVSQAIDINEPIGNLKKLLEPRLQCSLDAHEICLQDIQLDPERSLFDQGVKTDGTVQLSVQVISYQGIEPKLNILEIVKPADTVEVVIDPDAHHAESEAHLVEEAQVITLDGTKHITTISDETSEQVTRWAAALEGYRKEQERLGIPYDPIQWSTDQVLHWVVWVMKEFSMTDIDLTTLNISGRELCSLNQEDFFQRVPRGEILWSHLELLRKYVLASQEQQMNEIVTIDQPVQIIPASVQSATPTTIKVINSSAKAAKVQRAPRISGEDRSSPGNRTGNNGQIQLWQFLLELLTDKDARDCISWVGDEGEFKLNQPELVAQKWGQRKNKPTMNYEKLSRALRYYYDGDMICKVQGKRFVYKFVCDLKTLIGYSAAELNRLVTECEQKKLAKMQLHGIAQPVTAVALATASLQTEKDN
Particulars: protein: recombinant; tags: N-terminal GST; dsDNA, one strand shown. A digest of the protocol: as §1

Test [4] concerns the target T4, ERG (Homo sapiens, UniProt P11308 1-479).
T4 sequence: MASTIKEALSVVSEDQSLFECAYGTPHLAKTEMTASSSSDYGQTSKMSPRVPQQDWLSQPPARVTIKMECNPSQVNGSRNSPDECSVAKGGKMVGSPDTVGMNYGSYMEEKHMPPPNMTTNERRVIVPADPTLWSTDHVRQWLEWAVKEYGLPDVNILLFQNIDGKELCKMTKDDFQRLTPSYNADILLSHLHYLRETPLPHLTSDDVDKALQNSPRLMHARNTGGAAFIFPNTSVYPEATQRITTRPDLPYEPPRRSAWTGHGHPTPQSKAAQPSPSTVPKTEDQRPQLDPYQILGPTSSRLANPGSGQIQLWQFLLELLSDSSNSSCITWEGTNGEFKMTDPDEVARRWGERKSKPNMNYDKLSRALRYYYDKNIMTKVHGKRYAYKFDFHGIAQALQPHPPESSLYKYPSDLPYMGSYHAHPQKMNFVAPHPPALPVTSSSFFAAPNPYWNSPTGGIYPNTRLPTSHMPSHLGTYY
To be noted: protein: recombinant; tags: N-terminal GST; dsDNA, one strand shown. A digest of the protocol:
as §1

Test [5] deals with ELF1 (Homo sapiens, UniProt P32519 1-619). To be noted: protein: recombinant; tags: N-terminal GST; dsDNA, one strand shown. A digest of the protocol: as §1
The target in test [6] is T5, EHF (Homo sapiens, UniProt Q9NZC4 1-300).
T5 sequence: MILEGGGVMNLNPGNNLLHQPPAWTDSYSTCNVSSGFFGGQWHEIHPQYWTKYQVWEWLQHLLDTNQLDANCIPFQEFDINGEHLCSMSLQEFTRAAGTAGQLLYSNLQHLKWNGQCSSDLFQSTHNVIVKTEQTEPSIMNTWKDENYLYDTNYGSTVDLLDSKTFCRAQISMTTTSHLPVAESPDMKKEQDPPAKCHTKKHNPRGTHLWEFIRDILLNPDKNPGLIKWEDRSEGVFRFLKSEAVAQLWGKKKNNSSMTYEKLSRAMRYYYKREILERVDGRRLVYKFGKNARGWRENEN
Particulars: protein: recombinant; tags: N-terminal GST; dsDNA, one strand shown. In short, it runs like this: as §1

In test [7] the target is SPI1 (Homo sapiens, UniProt P17947 1-270). To be noted: protein: recombinant; tags: N-terminal GST; dsDNA, one strand shown. A digest of the protocol:
as §1

Test [8] concerns the target SPIB (Homo sapiens, UniProt Q01892 1-262). To be noted: protein: recombinant; tags: N-terminal GST; dsDNA, one strand shown. A digest of the protocol:
as §1

Test [9] has as its target T6, ELK3 (Homo sapiens, UniProt P41970 1-407).
T6 sequence: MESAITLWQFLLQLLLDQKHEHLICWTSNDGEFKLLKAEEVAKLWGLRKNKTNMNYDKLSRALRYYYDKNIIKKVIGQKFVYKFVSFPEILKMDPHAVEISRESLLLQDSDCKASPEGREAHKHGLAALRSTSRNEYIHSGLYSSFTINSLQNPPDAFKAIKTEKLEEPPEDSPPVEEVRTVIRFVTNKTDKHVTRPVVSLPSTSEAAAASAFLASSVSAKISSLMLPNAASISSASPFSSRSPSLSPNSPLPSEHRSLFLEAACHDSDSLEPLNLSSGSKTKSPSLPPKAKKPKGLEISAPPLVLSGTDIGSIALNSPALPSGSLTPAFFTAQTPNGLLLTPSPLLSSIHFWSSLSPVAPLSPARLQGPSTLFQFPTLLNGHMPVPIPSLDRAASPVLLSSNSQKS
To be noted: protein: recombinant; tags: N-terminal GST; dsDNA, one strand shown. In short, it runs like this: as §1

Test [10] has as its target T7, FEV (Homo sapiens, UniProt Q99581 1-238).
T7 sequence: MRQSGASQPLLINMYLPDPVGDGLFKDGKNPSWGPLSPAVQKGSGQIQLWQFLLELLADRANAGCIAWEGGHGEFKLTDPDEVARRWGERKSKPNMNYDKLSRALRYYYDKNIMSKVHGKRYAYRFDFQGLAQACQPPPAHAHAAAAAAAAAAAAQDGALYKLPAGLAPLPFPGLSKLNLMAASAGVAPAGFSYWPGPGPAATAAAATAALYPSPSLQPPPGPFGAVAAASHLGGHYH
Particulars: protein: recombinant; tags: N-terminal GST; dsDNA, one strand shown. A digest of the protocol:
as §1

The target of test [11] is ETV5 (Homo sapiens, UniProt P41161 1-510). Particulars: protein: recombinant; tags: N-terminal GST; dsDNA, one strand shown. A digest of the protocol: as §1
The target of test [12] is HSF1 (Homo sapiens, UniProt Q00613 1-529). Particulars: protein: recombinant; tags: N-terminal GST; chain copies: 3; dsDNA, one strand shown. A digest of the protocol:
as §1

Test [13] addresses T8, SPIC (Homo sapiens, UniProt Q8N5J4 1-248).
T8 sequence: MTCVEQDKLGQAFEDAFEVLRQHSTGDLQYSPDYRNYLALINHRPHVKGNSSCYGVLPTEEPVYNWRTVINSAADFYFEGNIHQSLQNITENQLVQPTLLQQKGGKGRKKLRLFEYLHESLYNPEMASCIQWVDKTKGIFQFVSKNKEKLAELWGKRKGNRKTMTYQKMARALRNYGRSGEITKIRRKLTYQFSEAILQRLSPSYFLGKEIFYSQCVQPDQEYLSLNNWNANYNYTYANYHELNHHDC
Particulars: protein: recombinant; tags: N-terminal GST; dsDNA, one strand shown. A digest of the protocol:
as §1

The target in test [14] is ELF4 (Homo sapiens, UniProt Q99607 1-663). To be noted: protein: recombinant; tags: N-terminal GST; dsDNA, one strand shown. A digest of the protocol: as §1
Test [15] concerns the target T9, ELK4 (Homo sapiens, UniProt P28324-2 1-405).
T9 sequence: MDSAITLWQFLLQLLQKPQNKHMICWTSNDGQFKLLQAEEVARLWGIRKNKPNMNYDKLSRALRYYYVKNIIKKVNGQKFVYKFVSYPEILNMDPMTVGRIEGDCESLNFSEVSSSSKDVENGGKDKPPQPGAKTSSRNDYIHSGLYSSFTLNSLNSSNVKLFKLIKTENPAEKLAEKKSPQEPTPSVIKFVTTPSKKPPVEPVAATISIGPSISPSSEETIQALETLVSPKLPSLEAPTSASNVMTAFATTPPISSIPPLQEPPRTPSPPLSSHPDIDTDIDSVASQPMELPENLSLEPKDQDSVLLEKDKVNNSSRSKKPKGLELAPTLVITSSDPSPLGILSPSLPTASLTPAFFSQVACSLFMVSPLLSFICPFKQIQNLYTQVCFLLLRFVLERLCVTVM
To be noted: protein: recombinant; tags: N-terminal GST; dsDNA, one strand shown. In short, it runs like this: as §1

Test [16] deals with T10, ELF3 (Homo sapiens, UniProt P78545 1-371).
T10 sequence: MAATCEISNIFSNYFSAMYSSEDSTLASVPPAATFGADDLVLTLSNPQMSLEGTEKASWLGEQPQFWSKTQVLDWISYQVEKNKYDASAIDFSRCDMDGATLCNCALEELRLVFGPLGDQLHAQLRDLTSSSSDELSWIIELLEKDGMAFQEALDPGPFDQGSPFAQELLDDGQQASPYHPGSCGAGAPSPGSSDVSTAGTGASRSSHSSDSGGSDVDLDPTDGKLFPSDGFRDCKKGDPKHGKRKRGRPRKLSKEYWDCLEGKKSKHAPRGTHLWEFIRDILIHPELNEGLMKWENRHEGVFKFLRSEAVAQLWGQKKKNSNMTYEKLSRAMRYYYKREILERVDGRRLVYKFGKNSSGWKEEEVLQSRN
To be noted: protein: recombinant; tags: N-terminal GST; dsDNA, one strand shown. In short, it runs like this:
as §1

Test [17] deals with CRX (Homo sapiens, UniProt O43186 1-299). Particulars: protein: recombinant; tags: N-terminal GST; dsDNA, one strand shown. In short, it runs like this:
as §1

The target in test [18] is ETV1 (Homo sapiens, UniProt P50549 1-477). Particulars: protein: recombinant; tags: N-terminal GST; dsDNA, one strand shown. In short, it runs like this: as §1
Sequence of ETV1 (P50549 whole entry): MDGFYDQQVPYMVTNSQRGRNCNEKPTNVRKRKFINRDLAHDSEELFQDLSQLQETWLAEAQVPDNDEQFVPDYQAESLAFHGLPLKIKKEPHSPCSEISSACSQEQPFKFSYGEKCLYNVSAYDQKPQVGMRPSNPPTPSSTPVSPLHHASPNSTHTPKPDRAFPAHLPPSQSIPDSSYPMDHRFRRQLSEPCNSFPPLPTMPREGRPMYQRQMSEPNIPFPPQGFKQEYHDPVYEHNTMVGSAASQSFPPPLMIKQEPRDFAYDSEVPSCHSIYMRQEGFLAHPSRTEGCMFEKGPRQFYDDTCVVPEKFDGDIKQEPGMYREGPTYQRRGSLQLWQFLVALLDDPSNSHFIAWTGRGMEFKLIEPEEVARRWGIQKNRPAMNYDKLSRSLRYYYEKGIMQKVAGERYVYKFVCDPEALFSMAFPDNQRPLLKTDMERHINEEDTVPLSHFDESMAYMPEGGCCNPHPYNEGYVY

Sequence of ELF4 (Q99607 whole entry): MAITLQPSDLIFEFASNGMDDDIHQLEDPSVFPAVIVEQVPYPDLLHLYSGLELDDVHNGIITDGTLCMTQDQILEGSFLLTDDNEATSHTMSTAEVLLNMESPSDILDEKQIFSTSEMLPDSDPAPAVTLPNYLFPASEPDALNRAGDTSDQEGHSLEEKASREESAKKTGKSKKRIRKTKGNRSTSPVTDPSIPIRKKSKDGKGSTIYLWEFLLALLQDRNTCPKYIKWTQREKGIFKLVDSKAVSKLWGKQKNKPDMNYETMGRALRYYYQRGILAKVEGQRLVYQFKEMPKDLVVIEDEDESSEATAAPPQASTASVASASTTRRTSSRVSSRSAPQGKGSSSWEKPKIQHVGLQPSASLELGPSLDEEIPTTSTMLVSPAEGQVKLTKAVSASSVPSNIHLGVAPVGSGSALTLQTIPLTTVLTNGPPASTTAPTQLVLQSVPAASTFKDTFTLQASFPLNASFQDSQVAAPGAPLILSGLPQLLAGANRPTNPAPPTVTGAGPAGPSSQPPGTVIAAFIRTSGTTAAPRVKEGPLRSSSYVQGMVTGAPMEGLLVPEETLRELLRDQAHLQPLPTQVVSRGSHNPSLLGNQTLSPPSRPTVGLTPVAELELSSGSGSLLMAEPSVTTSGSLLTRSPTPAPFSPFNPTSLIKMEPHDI
Sequence of CRX (O43186 whole entry): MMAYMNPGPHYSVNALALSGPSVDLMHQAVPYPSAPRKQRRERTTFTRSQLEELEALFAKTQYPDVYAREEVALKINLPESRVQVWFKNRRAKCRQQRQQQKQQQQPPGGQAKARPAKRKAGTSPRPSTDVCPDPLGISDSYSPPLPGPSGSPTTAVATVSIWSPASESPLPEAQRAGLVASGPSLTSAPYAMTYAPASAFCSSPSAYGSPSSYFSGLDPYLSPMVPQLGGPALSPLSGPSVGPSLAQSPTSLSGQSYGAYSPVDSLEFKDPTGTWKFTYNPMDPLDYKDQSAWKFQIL
Sequence of ETV5 (P41161 whole entry): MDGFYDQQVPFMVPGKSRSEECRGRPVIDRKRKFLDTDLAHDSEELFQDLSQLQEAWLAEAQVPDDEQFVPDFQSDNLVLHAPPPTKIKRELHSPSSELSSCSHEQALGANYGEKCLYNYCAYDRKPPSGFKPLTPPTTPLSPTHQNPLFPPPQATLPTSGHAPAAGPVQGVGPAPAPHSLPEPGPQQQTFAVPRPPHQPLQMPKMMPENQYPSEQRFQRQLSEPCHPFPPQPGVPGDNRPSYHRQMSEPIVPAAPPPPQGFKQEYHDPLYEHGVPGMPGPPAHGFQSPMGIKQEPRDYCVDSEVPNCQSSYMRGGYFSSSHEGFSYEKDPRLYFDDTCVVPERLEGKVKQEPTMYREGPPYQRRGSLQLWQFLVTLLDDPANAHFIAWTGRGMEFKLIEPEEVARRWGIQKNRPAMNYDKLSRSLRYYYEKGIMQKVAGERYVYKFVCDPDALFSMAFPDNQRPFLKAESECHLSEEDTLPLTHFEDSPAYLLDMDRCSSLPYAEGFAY
Sequence of HSF1 (Q00613 whole entry): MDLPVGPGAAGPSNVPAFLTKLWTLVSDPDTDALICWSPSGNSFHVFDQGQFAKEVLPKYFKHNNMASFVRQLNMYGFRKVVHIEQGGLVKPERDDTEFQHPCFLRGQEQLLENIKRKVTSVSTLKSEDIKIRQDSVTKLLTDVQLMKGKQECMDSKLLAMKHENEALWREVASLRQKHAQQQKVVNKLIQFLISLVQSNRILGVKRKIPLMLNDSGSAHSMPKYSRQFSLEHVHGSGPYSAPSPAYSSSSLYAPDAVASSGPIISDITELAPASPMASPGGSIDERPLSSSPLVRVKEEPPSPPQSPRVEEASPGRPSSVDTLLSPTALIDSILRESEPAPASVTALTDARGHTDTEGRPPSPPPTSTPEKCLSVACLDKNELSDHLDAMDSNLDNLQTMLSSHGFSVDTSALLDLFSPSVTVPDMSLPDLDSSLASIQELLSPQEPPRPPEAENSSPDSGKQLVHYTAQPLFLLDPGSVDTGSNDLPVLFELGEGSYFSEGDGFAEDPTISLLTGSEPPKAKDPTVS
Sequence of ELF1 (P32519 whole entry): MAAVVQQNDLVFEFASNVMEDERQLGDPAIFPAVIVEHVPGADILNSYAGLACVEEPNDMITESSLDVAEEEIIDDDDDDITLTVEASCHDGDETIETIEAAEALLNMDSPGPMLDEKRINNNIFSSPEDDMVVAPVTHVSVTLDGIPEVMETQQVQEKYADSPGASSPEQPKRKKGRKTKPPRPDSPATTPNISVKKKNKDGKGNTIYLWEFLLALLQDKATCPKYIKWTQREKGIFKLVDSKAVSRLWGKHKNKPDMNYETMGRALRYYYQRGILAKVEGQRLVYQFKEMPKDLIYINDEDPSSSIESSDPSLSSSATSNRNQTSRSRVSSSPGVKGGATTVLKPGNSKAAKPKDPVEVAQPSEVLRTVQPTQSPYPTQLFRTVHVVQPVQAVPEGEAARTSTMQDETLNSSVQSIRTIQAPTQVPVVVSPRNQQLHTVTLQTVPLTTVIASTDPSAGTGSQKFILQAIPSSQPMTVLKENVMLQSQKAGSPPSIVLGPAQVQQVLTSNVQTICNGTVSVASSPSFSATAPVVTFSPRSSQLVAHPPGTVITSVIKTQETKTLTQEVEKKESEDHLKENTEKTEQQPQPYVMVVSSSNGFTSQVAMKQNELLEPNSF
Sequence of SPIB (Q01892 whole entry): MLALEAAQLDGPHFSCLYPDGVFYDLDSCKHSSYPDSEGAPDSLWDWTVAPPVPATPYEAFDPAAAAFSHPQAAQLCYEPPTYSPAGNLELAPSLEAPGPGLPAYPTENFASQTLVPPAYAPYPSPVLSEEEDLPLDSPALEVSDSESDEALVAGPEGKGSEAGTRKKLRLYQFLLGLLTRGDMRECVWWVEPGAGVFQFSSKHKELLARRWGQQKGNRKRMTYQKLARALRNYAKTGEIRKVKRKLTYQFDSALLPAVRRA

Regarding AGCCTC, the binding signal was 1.39 fold enrichment (6-mer frequency, TF over GST control) in test [1]; 1.3 fold enrichment (6-mer frequency, TF over GST control) in [2]; 1.31 fold enrichment (6-mer frequency, TF over GST control) in test [3]; 1.21 fold enrichment (6-mer frequency, TF over GST control) in [4]; 1.25 fold enrichment (6-mer frequency, TF over GST control) in test [5]; 1.13 fold enrichment (6-mer frequency, TF over GST control) in test [6]. Also, the binding signal was 1.26 fold enrichment (6-mer frequency, TF over GST control) in test [7]; 1.07 fold enrichment (6-mer frequency, TF over GST control) in test [8]; 1.21 fold enrichment (6-mer frequency, TF over GST control) in test [9]; 1.27 fold enrichment (6-mer frequency, TF over GST control) in [10]; 1.27 fold enrichment (6-mer frequency, TF over GST control) in test [11]; 1.3 fold enrichment (6-mer frequency, TF over GST control) in [12]. For the same sequence, the binding signal in [13] was 1.25 fold enrichment (6-mer frequency, TF over GST control); in test [14], 1.36 fold enrichment (6-mer frequency, TF over GST control); in test [15] it was 1.13 fold enrichment (6-mer frequency, TF over GST control); in test [16], 1.22 fold enrichment (6-mer frequency, TF over GST control); in [17] it was 1.33 fold enrichment (6-mer frequency, TF over GST control); in [18] it was 1.13 fold enrichment (6-mer frequency, TF over GST control).
